aSyn UTR inh: MLPCN primary screen, SNCA 5' untranslated region. alpha-synuclein 5'UTR reporter, inhibitor activity. inhibition, % (tested at 7.5 µM). actives 0.82% (n = 300,000). AID 1813; in the data active = inhibition above about 60%; inconclusive = no clear call, values can overlap the other calls;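 also: H4 neuroglioblastoma cells stably carrying SNCA 5'UTR luciferase fusion; 0% = DMSO wells and 100% = positive control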
IEC-6 cytotox: kills IEC-6 intestinal cells in KLF5 counter-screen; AID 1825; inhibition, % at 5 µM; actives 0.78% (n = 290,000); IEC-6 cytotoxicity, luminescence viability; in the data active = inhibition above about 22%;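 also: 0% = plate median of test compound wells and 100% = cytotoxic reference compound wells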
CSC inhib: cancer stem cell inhibition; cancer stem cell-like cells viability, luminescence; inhibition, % at 7.5 µM; actives 1.1% (n = 300,000); in the data active = inhibition above about 75%; inconclusive = no clear call, values can overlap the other calls; tested in HMLE shEcad cells
KLF5 inhibitor: suppresses KLF5 promoter-driven expression; DLD-1 KLF5 promoter-luciferase reporter, luminescence; inhibition, % at 5 µM; actives 0.23% (n = 290,000); AID 1700;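 active = inhibition above a per-plate limit of that plate's mean compound inhibition plus 3 SD, cut at about 60% in these data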;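 also: 0% = DMSO wells and 100% = LY294002 at 200 µM; higher means less KLF5 promoter-driven luciferase light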
SKKanGAS inh: blocks kanamycin growth of S. pyogenes SKKanGAS strain; inhibition, % at 7.5 µM; actives 1.3% (n = 300,000); BacTiter-Glo, 6 h; AID 1662;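 active = mean replicate score, as percent of positive control median, at least 50; inconclusive = mean below 50 but one replicate at or above 50; inactive = mean and every replicate below 50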;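 also: strain carries kanamycin resistance gene driven by streptokinase promoter and grows in 40 µg/ml kanamycin; loss of luminescence reflects streptokinase promoter inhibition or plain growth inhibition; 0% = median of DMSO wells and 100% = positive control at its reference dose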
Starred values were filed as active, the others as inactive; ? = inconclusive; . = no result shown. An excerpt weighted towards active compounds, which were near 3% of everything screened.

SMILES	aSyn UTR inh	IEC-6 cytotox	CSC inhib	KLF5 inhibitor	SKKanGAS inh
CCCOc1ccc2cc(-c3ccccn3)c(=O)oc2c1	77.2*	4.2	26.3	-7.3	10.1
Cc1ncc(CN2CCC(C(=O)Nc3ccc(-n4cccn4)cc3)CC2)s1	1.1	-0.3	-11.6	-28.9	-11.2
CCOC(=O)C1CCN(c2ncnc3c2cnn3-c2ccc(Cl)cc2)CC1	64.7*	-3.6	-14.3	-5.3	-10.3
Cc1ccc(-c2ccc(OC(=O)c3ccc(=O)[nH]c3)c(C)c2)cc1	-21.1	4.0	75.8*	-53.5	30.4
Cc1ccc(C(=O)O/N=C(\N)c2ccccn2)cc1C	45.8	3.3	-0.8	43.5	-7.2
CO[C@H]1C=CO[C@@]2(C)Oc3c(C)c(O)c4c(O)c(c(C=NN5CCN(C6CCCC6)CC5)c(O)c4c3C2=O)NC(=O)C(C)=CC=C[C@H](C)[C@H](O)[C@@H](C)[C@@H](O)[C@@H](C)[C@H](OC(C)=O)[C@@H]1C	3.5	1.4	.	4.3	105.4*
O=C(CNc1cccc2ccccc12)N/N=C/c1ccc[nH]1	11.5	-0.3	35.4	-20.9	49.7*
CCC(CO)Oc1cc(NCc2ccc(Cl)cc2Cl)c2ncn(C(C)C)c2c1 (centres undefined)	.	.	110.9*	.	.
CN(Cc1c(F)cccc1Cl)C(=O)CNC(=O)c1sc2ccccc2c1Cl	-66.4	.	-10.1	.	4.8
CCCc1nc(NCc2ccccc2)c(C#N)c2c1CCCC2	35.8	-5.5	25.6	-25.9	73.7*
C[C@H]1[C@H](C)CC[C@]2(C)CC[C@]3(C)C(=CC(=O)C4[C@@]5(C)CC[C@H](O)C(C)(C)C5CC[C@]43C)[C@H]12 (some centres undefined)	.	.	98.2*	.	.
COc1cccc(CNC(=O)CCS(=O)(=O)c2ccccc2Cl)c1	.	.	-2.5	.	.
Cc1[nH]c2ccccc2c1C(c1ccccn1)c1c(C)[nH]c2ccccc12	-11.3	-1.7	-6.7	-24.9	71.6*
Cn1c(CNC(=O)c2ccco2)nnc1SCC(=O)c1ccc(Br)cc1	0.5	2.7	.	-15.7	9.2
Cc1cc(/C=N/n2cnnc2)c(C)n1-c1ccc(OCc2ccc(Cl)cc2Cl)cc1	113.1*	-1.5	103.1*	57.3	122.3*
COCCN(C(=O)COC(=O)CCOc1ccccc1C)c1c(N)n(Cc2ccccc2)c(=O)[nH]c1=O	3.1	.	-6.6	.	-17.8
CCN(Cc1ccccc1)C(=O)CCS(=O)(=O)c1cc2c(cc1Cl)NC(=O)CO2	16.0	2.1	-13.0	-12.7	-4.2
CC(C)OC(=O)CCCNc1ccc([N+](=O)[O-])cc1[N+](=O)[O-]	18.8	-3.0	-9.9	-11.7	5.3
O=S1(=O)C=C(Sc2nnc(-c3ccccc3)o2)c2ccccc21	-117.5	-2.2	108.2*	-11.5	18.0
CCn1c(=O)cc(C(=O)OC)sc1=Nc1ccc(F)c(F)c1	-18.3	-6.5	11.0	-8.2	2.7
Cc1cc(NC(=O)c2ccc3c(c2)OCCO3)ccc1NC(=O)c1cc2ccccc2o1	-41.9	3.3	44.5	-26.3	53.0*
CCN(CC)Cc1c(C(=O)N/N=C/c2ccccn2)nnn1-c1nonc1N	-11.1	-3.5	.	-5.5	-8.3
C#CCOCCOCCOCCNc1nc(N2CCN(C(=O)CCCCCCCCCCNC(=O)[C@H](CCCCN)n3cc(CCCC(=O)O)nn3)CC2)nc(N2CCN(C(=O)CCCCCCCCCCNC(=O)[C@H](CCCN=C(N)N)n3cc(C[C@@H](C)CC)nn3)CC2)n1	-132.2	.	-19.1	.	3.5
O=C(N/N=C/c1ccc(Cl)c([N+](=O)[O-])c1)c1cc(-c2ccccc2)nc2ccccc12	9.2	-7.8	96.4*	6.7	13.0
Cc1[nH]n(C)c(=O)c1[N+](=O)[O-]	2.4	-1.7	-4.4	-45.7	.
SMILES	aSyn UTR inh	IEC-6 cytotox	CSC inhib	KLF5 inhibitor	SKKanGAS inh
OC1(C#CCN2CCCC2)CCCCC1	6.5	0.7	-6.3	-7.8	-4.3
CCCc1nc(SCC(=O)N2CCCCCC2)c2c(=O)n(C)c(=O)n(C)c2n1	7.7	-4.9	-2.9	-11.4	50.1*
COc1cccc(C(=O)Nc2ccc(C3CC3(Cl)Cl)cc2)c1 (centres undefined)	-169.2	0.4	91.0*	-67.8	11.2
O=C(COC(=O)/C=C/c1ccccc1F)Nc1nnc(-c2ccccc2)o1	-12.6	.	-2.9	.	67.6*
O=C(Nc1cccc(C(F)(F)F)c1)c1cccnc1N1CCN(c2ccccc2)CC1	14.6	-0.6	9.3	-21.9	51.2*
CCC1CCCCN1CCCNC(=O)c1ccc2c(c1)N(Cc1ccc(F)cc1)C(=O)c1ccccc1S2=O (centres undefined)	-51.3	-7.4	25.3	-28.3	1.5
COc1ccc(OC)c(/C=C/c2ccc3cccc(O)c3n2)c1	40.6	2.9	39.3	-4.7	89.7*
OCCN(CCO)CC(O)COc1ccc(Br)cc1 (centres undefined)	7.0	-6.5	-7.2	-14.7	-0.1
COc1cc(C(=O)Nc2ccc(NC(=O)c3ccccc3Cl)nc2)cc(OC)c1OC	-7.1	5.4	1.1	-16.8	6.1
O=C(Nc1ccc(-c2nc3cccnc3s2)cc1)C1CCCO1 (centres undefined)	87.3*	6.0	8.3	22.7	8.9

Assay outcomes as filed in PubChem.
